Bioassay records from PubChem BioAssay.
PLCb3 inh = human PLC-beta3 inhibitors, primary screen, biochemical, fluorescence; 1-phosphatidylinositol 4,5-bisphosphate phosphodiesterase beta-3 (Homo sapiens), Q01970; Purified PLC-beta3, fluorogenic substrate; inhibition, % at 12.2 µM; hit rate 0.18% among 370,000; in the data active = inhibition above about 11%;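 also: 0% = median of compound wells on plate and 100% = full blocker control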
LEDGF integ inh = blockers of LEDGF/p75-dependent integrase strand transfer – biochemical, TR-FRET, high throughput, primary screen; HIV-1 integrase (with human LEDGF/p75); TR-FRET IN-LEDGF/p75 DNA integration, Eu/Cy5; inhibition, % at 3.7 µM; hit rate 0.64% among 370,000;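 active = inhibition above the screen-wide mean plus 3 SD, cut at about 13% in these data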;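 also: signal is the Cy5 over europium emission ratio at 671 and 618 nm; 0% = plate median of compound wells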
MBD2 inh = inhibitors of MBD2 binding to methylated DNA, primary screen, biochemical, TR-FRET, DNA-binding domain, human; inhibition, % at 4.4 µM; MBD2 binding to methylated oligonucleotide; Methyl-CpG-binding domain protein 2 (Homo sapiens), Q9UBB5; hit rate 0.31% among 370,000; in the data active = inhibition above about 13%
UHRF1 MBD2 ctr = UHRF1 methylated DNA binding inhibitors, primary screen, counter-screen for MBD2 inhibitor project, biochemical, TR-FRET, human UHRF1, single concentration | E3 ubiquitin-protein ligase UHRF1 (Homo sapiens), Q96T88 | inhibition, % at 4.4 µM | UHRF1 binding to methylated oligo | hit rate 0.75% among 370,000 | AID 687016, 2013; in the data active = inhibition above about 21%;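 also: UHRF1 SRA domain binding a hemimethylated CpG hairpin DNA probe; 0% = median of test compound wells and 100% = reference inhibitor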
PLCg1 inh = PLC-gamma1 enzyme inhibitors, primary screen, biochemical, fluorescence, purified enzyme; inhibition, % at 12.2 µM; 1-phosphatidylinositol 4,5-bisphosphate phosphodiesterase gamma-1 (Homo sapiens), P19174; fluorogenic substrate; hit rate 0.84% among 370,000; in the data active = inhibition above about 9.5%
Starred values were filed as active, the others as inactive; i = inactive. Only some compounds are listed: those with a hit (about 2.4% of all), similar ones and a draw of the others.

SMILES	PLCb3 inh	LEDGF integ inh	MBD2 inh	UHRF1 MBD2 ctr	PLCg1 inh
COCOCCn1cc(CN2CCS(=O)(=O)N(Cc3ccc(-c4ccncc4)cc3)C(CC(C)C)C2=O)nn1 (stereo not drawn)	3	1	5	24*	1
CCc1nnn2c1Cn1c3ccccc3c(=O)n1[C@@H](C)C2	-39	-2	-4	1	-28
O=C(CSc1nncs1)N1CCN(C(=O)c2ccco2)CC1	-2	-2	3	37*	0
CCn1c(SCC(=O)N2CCCc3ccccc32)nnc1-c1cccs1	0	3	8	21*	-2
COc1ccc(NCC(=O)Nc2cccc(S(=O)(=O)N3CCCC3)c2)cc1Cl	-1	5	-2	26*	-1
Cc1ccc(Cc2c(-c3ccc(C#N)cc3)nc3ccc(Br)cn23)cc1	-21	1	11	22*	-15
N#Cc1ccc(-c2ccco2)nc1SCc1ccccc1	-15	0	0	5	-13
CC1=NOC(=O)/C1=C\c1ccc(-c2ccc(Cl)c(C(=O)O)c2)o1	-7	7	5	28*	-5
Cc1ccc(S(=O)(=O)c2cccc(S(=O)(=O)N3CCOCC3)c2)cc1S(=O)(=O)N1CCOCC1	-1	-3	4	-1	2
COC(=O)c1cc(-c2ccc(Cl)s2)c(=O)n2c1CCC2	-96	1	-2	-2	-80
CNC(=S)N/N=C/c1c(C(=O)OC)cnn1-c1ccc(Cl)cc1	-1	-5	3	0	2
OCC1OC(c2ccccc2)OC2COC(c3ccccc3)OC12 (stereo not drawn)	4	-1	1	-2	-3
Cc1cc(C)c(-c2c(O)c3cccnc3n(C)c2=O)c(C)c1	-40	-1	-4	29*	-29
Cc1ccc(NC(=O)[C@H](Cc2ccccc2)NC(=O)[C@@H]2Cc3ccccc3CN2)c(C)c1	-10	2	13	27*	-2
CCOc1ccccc1NC(=O)COC(=O)COc1c(Cl)cc(Cl)c2ccc(C)nc12	-11	-4	0	37*	0
CCCCCCCCN1C(=O)[C@@H](CC(=O)N2CCN(C(=O)OCC)CC2)C[C@@]2(C(=O)OC)C1=C[C@H](COCc1ccccc1)O[C@@H]2C	-1	-2	-2	0	-1
Cc1ccc(NS(=O)(=O)c2cccs2)nc1	-40	2	5	30*	-41
O=C(COc1ccc(S(=O)(=O)N2CCOCC2)cc1)Nc1ccc(Br)cc1	-7	-4	12	12	2
Cc1cc(C(=O)OCC(=O)N2CCC(C)CC2)c2ccccc2n1	-9	35*	-2	2	-4
CN(CCc1cnn(C)c1)C(=O)CCc1nnc(CCCc2ccccc2)o1	2	1	-3	48*	2
O=C(/C=C/c1ccccc1)OCC(=O)N1CCCC1	-6	5	-1	-2	11*
Cc1ccc(O)c(NC(=O)CSc2n[nH]c(C)c2[N+](=O)[O-])c1	2	0	2	33*	1
COc1cc(O)ccc1C=O	-3	-3	2	27*	2
N#Cc1ccc(-c2nc3ccc(Br)cn3c2Cc2ccccc2)cc1	-15	-5	7	22*	-10
COc1ccc(-c2nc(=S)c3c(n2Cc2cccnc2)CC(C)(C)OC3)cc1	-9	0	10	24*	-4
SMILES	PLCb3 inh	LEDGF integ inh	MBD2 inh	UHRF1 MBD2 ctr	PLCg1 inh
O=[N+]([O-])c1ccc(O)c(C=NNc2ccc(S(=O)(=O)O)cc2)c1	-1	-1	1	24*	2
COc1ccc(-c2cc(C(=O)NNC(=S)NC(=O)c3c(-c4ccccc4)noc3C)[nH]n2)cc1	-2	-11	1	22*	0
CCCC(=O)N1CCCC(c2nc(-c3cccs3)no2)C1 (stereo not drawn)	2	-3	-3	-1	5
Brc1ccccc1Cn1nnc(-c2ccc(N3CCOCC3)cc2)n1	-2	2	1	-1	-2
CCOC(=O)c1cc(-c2ccccc2)nn1CCC#N	-5	-1	1	44*	-4
COC(=O)c1ccc(N2NC(=O)/C(=C/c3ccc(-c4ccc(Cl)c(C(=O)O)c4)o3)C2=O)cc1	-16	11	9	39*	-7
CCN(CC(=O)NCc1cccs1)S(=O)(=O)c1cccc(C(C)=O)c1	0	-1	5	24*	1
CC(C)N1Cc2nnn(Cc3ccc(F)cc3)c2-c2cc(F)ccc2S1(=O)=O	1	1	-2	1	2
CC1=C(C(=O)OC(C)C)C(c2ccco2)NC(=O)N1 (stereo not drawn)	-2	4	-3	-1	-1
COc1ccc(NN=Nc2ccc([N+](=O)[O-])cc2)cc1	-10	1	-3	-6	3
O=S1(=O)CC2c3ccc(F)cc3CN2CN1C1CCCC1 (stereo not drawn)	-14	0	6	0	-3
O=C(COC(=O)c1cc(F)cc(F)c1)NCCCc1ccccc1	-5	1	7	85*	-2
Cc1ccc(/C=N/NC(=O)C[n+]2ccccc2)s1	0	3	2	-2	1
O=C(Nc1cnc2ccccc2c1)N1CCCCC1	-6	0	0	-1	-5
O=c1cc(-c2ccc(O)cc2)oc2cc(O)c([C@@H]3O[C@H](CO)[C@@H](O)[C@H](O)[C@H]3O)c(O)c12	7	3	1	-7	7
CCC(=O)Nc1nnc(-c2ccncc2)s1	-17	-2	2	-6	-14
CCN(C[C@H]1N[C@@](Cc2ccccc2)(C(=O)OC)[C@H]2C(=O)N(C)C(=O)[C@@H]12)S(=O)(=O)c1ccc(OC(F)(F)F)cc1	2	2	2	21*	1
CN1CCN(C(=O)OC2CC3CC2[C@H]2CCCCN2C3=O)CC1 (stereo partly drawn)	2	1	2	21*	2
COC(=O)c1ccc(CN(c2ccccc2Cl)S(C)(=O)=O)cc1	1	-4	-5	30*	-2
CCCCCCCCN1C(=O)[C@@H](CC(=O)NCc2cccc(C(F)(F)F)c2)C[C@@]2(C(=O)OC)C1=C[C@H](C(C)C)O[C@@H]2C1CC1	-2	3	-6	-1	-1
